DT40 TDP1 CPT – qHTS for Inhibitors of human tyrosyl-DNA phosphodiesterase 1 (TDP1): qHTS in cells in presence of CPT. chicken DT40 Tdp1-/-;hTDP1 cells + 20 nM CPT, ATP luminescence, 48 h. Potency, µM (top dose mostly 46.2 µM), most hits filed as inhibitors. actives 12% (n = 420,000). AID 686979, 2013; also: nearly all actives have a fitted effect of over 55% in size
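Cell growth measured by CellTiter-Glo luminescence after a minimum 48 h, 37 C compound exposure with 20 nM CPT in Tdp1-knockout DT40 cells stably expressing hTDP1, seeded 400/well; qHTS titration format.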
TDP1 inh – qHTS Assay for Inhibitors of Tyrosyl-DNA Phosphodiesterase (TDP1); actives 0.28% (n = 350,000); AID 485290, 2010; recombinant TDP1, AlphaScreen DNA substrate cleavage; Tyrosyl-DNA phosphodiesterase 1 (Homo sapiens), Q9NUW8; Potency, µM (top dose mostly 130 µM), actives largely listed as inhibitors; also: nearly all actives have a fitted effect of over 40% in size
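Recombinant human Tdp1 (E. coli-expressed, 1 nM final) preincubated with compounds 15 min at room temperature, then 5'-biotin/3'-phosphotyrosine-FITC DNA substrate (15 nM final) added for 5 min. AlphaScreen beads (10 ug/ml final) added 10 min; cleavage lowers signal.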
PLK1 PBD block – qHTS for Inhibitors of PLK1-PDB (polo-like kinase 1 - polo-box domain): Primary Screen. Serine/threonine-protein kinase PLK1 (Homo sapiens), P53350. Plk1 PBD binding of FITC phosphopeptide, fluorescence polarization. Potency, µM, usual class: inhibitors. actives 2.8% (n = 360,000); also: series mostly up to about 57 µM; nearly all actives have a fitted effect of over 65% in size
KAT2A inh – qHTS Assay for Inhibitors of GCN5L2; Potency, µM (series often up to 58.9 µM), actives largely listed as inhibitors; GCN5L2 HAT assay, ThioGlo1 CoA-SH fluorescence; actives 0.21% (n = 390,000)
Target sequence (Q92830 whole entry, looked up): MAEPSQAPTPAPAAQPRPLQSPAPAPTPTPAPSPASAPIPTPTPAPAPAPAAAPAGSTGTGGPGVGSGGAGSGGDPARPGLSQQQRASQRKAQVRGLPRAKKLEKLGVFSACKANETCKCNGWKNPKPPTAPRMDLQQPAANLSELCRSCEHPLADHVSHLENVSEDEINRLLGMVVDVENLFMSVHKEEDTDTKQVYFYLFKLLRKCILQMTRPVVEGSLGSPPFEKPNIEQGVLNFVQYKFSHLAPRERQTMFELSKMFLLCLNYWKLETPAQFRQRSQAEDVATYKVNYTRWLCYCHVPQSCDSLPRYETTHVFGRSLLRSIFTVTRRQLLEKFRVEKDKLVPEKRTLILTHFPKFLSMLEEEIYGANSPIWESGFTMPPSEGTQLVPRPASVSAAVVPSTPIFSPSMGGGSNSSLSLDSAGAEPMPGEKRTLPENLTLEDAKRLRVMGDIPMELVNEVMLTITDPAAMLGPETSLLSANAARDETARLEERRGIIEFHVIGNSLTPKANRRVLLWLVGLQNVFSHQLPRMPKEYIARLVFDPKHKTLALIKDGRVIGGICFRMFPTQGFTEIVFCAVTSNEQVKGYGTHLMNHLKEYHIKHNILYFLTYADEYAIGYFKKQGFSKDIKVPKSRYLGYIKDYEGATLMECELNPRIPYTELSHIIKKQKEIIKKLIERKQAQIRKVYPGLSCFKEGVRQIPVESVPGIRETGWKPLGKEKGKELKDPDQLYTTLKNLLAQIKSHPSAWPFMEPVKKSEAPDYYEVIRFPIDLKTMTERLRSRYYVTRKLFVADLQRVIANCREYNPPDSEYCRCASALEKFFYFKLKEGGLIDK
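Fluorescence readout, Ex340nm/Em540nm: ThioGlo1 (50uM final) reacts with free CoA thiol released as 20nM GCN5L2 acetylates H3(1-25) peptide (75uM) using acetyl-CoA (70uM). Compound and enzyme sat 15 min beforehand; 20 min room-temperature reaction.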
DT40 TDP1 no CPT – qHTS for Inhibitors of human tyrosyl-DNA phosphodiesterase 1 (TDP1): qHTS in cells in absence of CPT | actives 15% (n = 420,000) | AID 686978, 2013 | DT40 Tdp1-/- hTDP1 cells, no CPT, ATP luminescence, 48 h | Potency, µM (series often up to 46.2 µM), hits mostly inhibitors; also: nearly all actives have a fitted effect of over 55% in size
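Growth kinetics read by CellTiter-Glo luminescence after ≥48 hr at 37 °C. Cells: DT40 Tdp1-/- stably carrying human TDP1, 400 per well, compound exposure in the absence of CPT (DMSO vehicle).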
VDR inhibitor – Inhibitors of the vitamin D receptor (VDR): qHTS; Vitamin D3 receptor (Homo sapiens), P11473; VDR-SRC2-3 peptide fluorescence polarization, 2 h; Potency, µM, usual class: inhibitors; actives 0.93% (n = 400,000)
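Fluorescence polarization assay of small-molecule disruption of VDR binding to coregulator peptide SRC2-3. Compounds and controls pin-transferred, then read after 2 h incubation at ambient room temperature.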
A number is an active result; n = inactive; u = inconclusive; x = not tested or not shown; ! = repeats disagree; [ ] = another dose, or the depositor's remark. Shown are actives, neighbours in structure and some others; about 18% of the full set was active somewhere. Calls follow the shape of the dose curve; as a rule, active = well fitted curve in the direction sought with a large enough effect; inconclusive = small, poorly fitted or top-dose-only effect, or another doubt; inactive = no such curve, though single readings can be large; an effect the other way counts as inactive or inconclusive.

SMILES	DT40 TDP1 CPT	TDP1 inh	PLK1 PBD block	KAT2A inh	DT40 TDP1 no CPT	VDR inhibitor
CCCCCC(=O)N1C[C@@H](n2cc(-c3ccc(F)cc3)nn2)[C@H](O)C[C@@H]1c1ccc(OC)cc1	u	x	n	x	u	x
OCCC1CN(C2CCC2)CCN1Cc1ccc(F)c(F)c1 (centres undefined)	n	n	n	n	n	n
COc1ccc(-n2c(CNc3ccc(C)cc3)nnc2SCC(=O)Nc2nc(-c3ccccc3)cs2)cc1	5.6µM	n	n	n	10µM	n
Cc1cc2c(c(C#N)c1C)NC=NC2C (centres undefined)	u	x	n	x	u	x
CCCCCC(=O)N1C[C@@H](O)[C@H](n2cc(-c3ccc(F)cc3)nn2)C[C@@H]1c1ccc(C)cc1	u	x	n	x	18.4µM	x
CC(=O)Nc1cccc(NC(=O)C(=O)c2cn(CC(=O)N3CCCC3)c3ccccc23)c1	u	x	n	x	u	x
Oc1c(Cl)cccc1C=Nc1cc(C(F)(F)F)ccc1N1CCCC1	u	n	11.9µM	n	u	n
O=C(Nc1ccc2c(c1)OCO2)c1cc(C2CCCN(C(=O)CCCc3ccccc3)C2)on1 (centres undefined)	18.4µM	x	n	x	u	x
CN(Cc1ccco1)c1ncnc2ccc(-c3cccc(Cl)c3)cc12	x	x	x	n	x	x
CC(=O)NCCNC(=O)C1(C)Cc2c(-c3cccc(C(N)=O)c3)ccnc2O1 (centres undefined)	n	x	n	x	n	x
CCc1ccc(S(=O)(=O)NCc2cn3cccc(C)c3n2)s1	18.4µM	n	n	n	16.4µM	n
N/C(=N\C(=S)Nc1ccccc1)c1ccccc1	u	x	n	n	16µM	n
Cc1ccc(NC(=O)/C=C/c2ccco2)cc1S(=O)(=O)N1CCCCCC1	20.6µM	x	n	x	9.2µM	n
C=CCc1cccc(/C=N/NC(=O)CCCNc2ccc(C)cc2)c1O	n	n	n	n	21µM	n
O=C(NCc1ccccc1C(F)(F)F)c1cccc2c1C(=O)c1ccc(N3CCCCC3)cc1S2(=O)=O	u	n	n	n	u	n
CCNC(=O)C[C@@H]1CC[C@@H]2NC[C@@H](O)COC[C@H]2O1	n	x	n	x	n	x
Cc1noc(C)c1CSc1nc2ccccc2c(=O)n1-c1ccccc1	6.5µM	n	n	n	5.8µM	n
O=C(NCCn1cc(SCc2ccccc2)c2ccccc21)c1c(F)cccc1F	u	n	n	n	23µM	u
CCn1c2ccccc2c2cc(/C=N/NC(=O)c3ccccc3)ccc21	14.6µM	n	n	n	16.4µM	n
O=C(NCCCn1ccnc1)C1CCCN(S(=O)(=O)c2ccc(F)cc2)C1 (centres undefined)	n	n	n	n	n	n
Cc1cc(Nc2cccc(Cl)c2)nc(NCc2ccccc2)n1	5.8µM	n	n	n	3.7µM	n
CN(C)c1ccc(N=C/C=C2\N(C)c3ccccc3C2(C)C)cc1	5.2µM	n	n	n	4.1µM	n
COCCN(C(=O)COC(=O)CCS(=O)(=O)c1ccccc1)c1c(N)n(Cc2ccccc2)c(=O)[nH]c1=O	n	n	n	n	n	n
CS(=O)(=O)N1CCC2(CC1)CN(c1cccc(-c3ccccc3)c1)C2	u	x	x	n	18.4µM	n
CC(=O)c1ccc(N2CCN(S(=O)(=O)c3ccc4[nH]c5c(c4c3)CCCC5)CC2)cc1	u	n	x	n	25.9µM	n
SMILES	DT40 TDP1 CPT	TDP1 inh	PLK1 PBD block	KAT2A inh	DT40 TDP1 no CPT	VDR inhibitor
C[C@@]12CC[C@@H]3c4ccc(O)cc4CC[C@H]3[C@H]1CC[C@H]2O	x	n[21 µM]	x	n	x	n
CCCSc1nc(-c2ccc(OC)cc2)cc(-c2ccccc2OC)c1C#N	u	n[12.3 µM]	x	n	18µM	u
Cc1ccc(S(=O)(=O)n2ccc3c2CCCC3=O)cc1	u	x	27µM	n	21µM	u
C=CCNC(=S)NNC(=O)CCC(O)CCCCC (centres undefined)	15µM	n	n	n	18µM	n
CCOC(=O)c1ccc2ncc(C(=O)OCC)c(NCc3ccco3)c2c1	14.6µM	n	n	n	23.1µM	n
C=C(C)Cn1c2ccc(NC(=O)NCc3ccc(F)cc3)cc2c(=O)n1C	n	x	n	x	n	x
Cc1ccc(S(=O)(=O)N(CC(=O)N/N=C/c2cccc(C)c2)c2cccc3cccnc23)cc1	u	n	n	x	20.6µM	n
N#CC1=C(S)N(c2ccccc2)C2(CCCCC2)NC1=O	n	n	n	n	u	35µM
Cc1ccc(OCC(=O)NC(=S)Nc2ccc(Br)cn2)cc1C	n	n	n	n	n	n
CC(CN1CCN(C)CC1)OC(=O)c1cccc(F)c1 (centres undefined)	n	x	n	n	n	n
COC(=O)/C=C\CCc1coc(/C=C\CNC(=O)OC)n1	x	n[21 µM]	x	x	x	x
COCCNC(=O)C1CCCN(C(=O)c2cccnc2Oc2ccccc2)CC1 (centres undefined)	n	x	n	x	n	x
COc1ccc(C[C@H]2CN3C(=NC[C@H]3Cc3ccccc3)N2CCNC(=O)CCC2CCCCC2)cc1	u	n	n	n	26µM	n
C/C(=N/NC(=O)c1cnccn1)c1ccncc1	n	n	n	n	n	n
COC(=O)CC1N(S(=O)(=O)c2ccc(C)cc2)c2ccccc2C1(C(=O)OC)C(=O)OC (centres undefined)	25.9µM	x	n	x	u	x
O=C(NC1CCCCC1)C(c1ccc2ncccc2c1)N(Cc1ccccc1)C(=O)c1ccc2c(c1)OCCO2 (centres undefined)	13µM	n	n	n	u	n
